Measurements reported in PubChem BioAssay (NCI).
Compounds without any hit were thinned out: in the full panel of roughly 79,000, 15% have a hit. Active and inactive are the calls of the source. Rule as the data show it: active = growth inhibition above about 70%; inactive = the rest.

Key:
[1] = NCI Yeast Anticancer Drug Screen. Data for the rad52 strain (AID 147);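 also: 0% = growth of vehicle-treated control cultures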; settings: S. cerevisiae rad52 mutant growth inhibition, hits give high values
Method in brief: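 Screen used a yeast mutant impaired in DNA repair. After compound exposure, growth was measured. Values reflect inhibition compared with vehicle-treated cells.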

[2] = NCI Yeast Anticancer Drug Screen. Data for the wt1 strain (AID 149);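 also: 0% = growth of vehicle-treated wt1 cultures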; settings: S. cerevisiae wt1 strain (SPY 50644) growth inhibition, hits give high values
Method in brief: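 Readout: yeast growth inhibition, normalised to vehicle controls, in the wt1 strain exposed to test compounds.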

[3] = NCI Yeast Anticancer Drug Screen. Data for the rad50EPP+ strain (AID 151);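 also: 0% = growth of vehicle-treated control cultures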; settings: S. cerevisiae rad50 mutant strain, hits give high values
Method in brief: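 Exposing the rad50EPP+ strain to each compound, growth was compared with vehicle-only cultures to give inhibition.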

[4] = NCI Yeast Anticancer Drug Screen. Data for the mgt1 strain (AID 153); settings: S. cerevisiae mgt1 mutant growth inhibition, hits give high values
Method in brief: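 Genetically defined yeast (mgt1) treated with compound; inhibition of growth expressed against vehicle-treated controls.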

[5] = NCI Yeast Anticancer Drug Screen. Data for the rad50 strain (AID 155);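 also: 0% = growth of vehicle-only cultures of the same strain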; settings: S. cerevisiae rad50 strain growth inhibition, hits give high values
Method in brief: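 Compounds were tested on a yeast strain with an engineered DNA damage repair alteration; the reported value is growth inhibition normalised to vehicle treatment.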

[6] = NCI Yeast Anticancer Drug Screen. Data for the mec2-1 strain (AID 157); settings: S. cerevisiae mec2-1 strain, hits give high values
Method in brief: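 Readout is yeast growth inhibition, normalised to vehicle-treated controls, in the mec2-1 strain exposed to compound.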

[7] = NCI Yeast Anticancer Drug Screen. Data for the rad14 strain (AID 159);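 also: 0% = growth of vehicle-treated control cultures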; settings: S. cerevisiae rad14 strain growth inhibition, hits give high values
Method in brief: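 Compound-treated yeast with a defined DNA-repair lesion; growth inhibition normalised to vehicle-treated cultures.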

[8] = NCI Yeast Anticancer Drug Screen. Data for the sgs1 mgt1 strain (AID 161);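 also: 0% = growth of cultures given vehicle only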; settings: S. cerevisiae sgs1 mgt1 strain, hits give high values
Method in brief: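 Yeast cells carrying a defined DNA-repair defect were exposed to test compounds. Growth inhibition was measured relative to vehicle-treated controls.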

[9] = NCI Yeast Anticancer Drug Screen. Data for the CLN2oe strain (AID 163);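 also: 0% = growth of vehicle-only control cultures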; settings: S. cerevisiae CLN2oe strain, hits give high values
Method in brief: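 Values reflect how much compound exposure reduced yeast growth, referenced to vehicle-exposed cells. Assay organism is a strain with a defined genetic change affecting cell-cycle control.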

[10] = NCI Yeast Anticancer Drug Screen. Data for the cln2 rad14 strain (AID 165);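 also: 0% = growth equal to vehicle treated cultures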; settings: S. cerevisiae cln2 rad14 strain, hits give high values
Method in brief: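 Relative to vehicle controls, growth inhibition of compound-treated cln2 rad14 yeast was recorded.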

[11] = NCI Yeast Anticancer Drug Screen. Data for the bub3 strain (AID 167); settings: S. cerevisiae bub3 mutant strain, hits give high values
Method in brief: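 Growth of a checkpoint-deficient yeast mutant is measured after compound exposure. Values represent inhibition relative to vehicle.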

[12] = NCI Yeast Anticancer Drug Screen. Data for the wt2 strain (AID 169);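 also: 0% = growth of vehicle-treated yeast cultures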; settings: S. cerevisiae wt2 strain growth inhibition, hits give high values
Method in brief: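 Values express reduction in yeast growth under compound treatment, referenced to vehicle-treated cells.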

[13] = NCI Yeast Anticancer Drug Screen. Data for the mlh1 strain (AID 171);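 also: 0% = growth of vehicle-treated control cultures of the same strain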; settings: S. cerevisiae mlh1 strain growth inhibition, hits give high values
Method in brief: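 Steps: expose the defined-mutant yeast strain to compound; expose a parallel culture to vehicle; measure growth; express compound effect as inhibition relative to the vehicle culture.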

[14] = NCI Yeast Anticancer Drug Screen. Data for the sgs1 strain (AID 173);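 also: 0% = growth of vehicle-only control cultures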; settings: S. cerevisiae sgs1 mutant, hits give high values
Method in brief: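 Treat defined-mutant yeast with compound; measure growth; calculate inhibition relative to vehicle-treated cells.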

[15] = NCI Yeast Anticancer Drug Screen. Data for the mlh1 rad18 strain (AID 175); settings: S. cerevisiae mlh1 rad18 strain growth inhibition, hits give high values
Method in brief: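 Test agents were incubated with a yeast strain of defined genotype (DNA damage repair defect). Inhibition of growth was derived by comparison with vehicle-exposed cultures.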

[16] = NCI Yeast Anticancer Drug Screen. Data for the rad18 strain (AID 177); settings: S. cerevisiae rad18 mutant growth inhibition, hits give high values
Method in brief: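 A genetically defined yeast mutant impaired in DNA damage repair was treated with test compounds, then its growth was measured against cultures receiving vehicle alone.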

[17] = at 5.0 µM (retest, dose inferred, filed as 0.5)
[18] = at 50.0 µM (retest, dose inferred, filed as 5.0)

Measured: growth inhibition

COc1ccc(/C=C2\SC(=S)N(/C=C/c3nc4ccccc4[nH]c3=O)C2=O)cc1OC
active: [1]; at 100.0 µM 86% | [2]; at 100.0 µM 90% | [4]; at 33.0 µM 76% | [4]; at 100.0 µM 94% | [5]; at 100.0 µM 85% | [6]; at 100.0 µM 91% | [7]; at 100.0 µM 90% | [8]; at 50.0 µM 87% | [9]; at 100.0 µM 88% | [11]; at 50.0 µM 70.3% | [11]; at 100.0 µM 85% | [12]; at 33.0 µM 80% | [12]; at 100.0 µM 94% | [13]; at 33.0 µM 76% | [13]; at 100.0 µM 91% | [14]; at 33.0 µM 85% | [14]; at 100.0 µM 94% | [16]; at 100.0 µM 85%
inactive: [1]; at 1.2 µM 7% | [1]; at 3.7 µM 10% | [1]; at 11.0 µM 26% | [1]; at 33.0 µM 61% | [2]; at 1.2 µM 3% | [2]; at 3.7 µM 5% | [2]; at 11.0 µM 10% | [2]; at 33.0 µM 40% | [3]; at 1.2 µM 1% | [3]; at 3.7 µM 3% | [3]; at 11.0 µM 21% | [3]; at 33.0 µM 50% | [3]; at 100.0 µM 63% | [4]; at 1.2 µM -1% | [4]; at 3.7 µM 3% | [4]; at 11.0 µM 30% | [5]; at 1.2 µM -2% | [5]; at 3.7 µM -5% | [5]; [17] -12% | [5]; at 11.0 µM 12% | [5]; at 33.0 µM 61% | [5]; [18] 46% | [5]; at 50.0 µM 57.2% | [6]; at 1.2 µM 3% | [6]; at 3.7 µM 5% | [6]; [17] -17% | [6]; at 11.0 µM 17% | [6]; at 33.0 µM 66% | [6]; [18] 45% | [6]; at 50.0 µM 68.1% | [7]; at 1.2 µM 3% | [7]; at 3.7 µM 4% | [7]; at 11.0 µM 26% | [7]; at 33.0 µM 64% | [8]; [17] -7% | [8]; [18] 57% | [9]; at 1.2 µM -17% | [9]; at 3.7 µM -11% | [9]; at 11.0 µM 7% | [9]; at 33.0 µM 59% | [10]; [17] -30% | [10]; [18] 26% | [10]; at 50.0 µM 32.5% | [11]; at 1.2 µM 4% | [11]; at 3.7 µM 4% | [11]; [17] -14% | [11]; at 11.0 µM 19% | [11]; at 33.0 µM 52% | [11]; [18] 4% | [12]; at 1.2 µM 1% | [12]; at 3.7 µM 3% | [12]; at 11.0 µM 28% | [13]; at 1.2 µM 1% | [13]; at 3.7 µM 5% | [13]; at 11.0 µM 28% | [14]; at 1.2 µM 5% | [14]; at 3.7 µM 14% | [14]; at 11.0 µM 43% | [15]; [17] -11% | [15]; [18] 33% | [15]; at 50.0 µM 61.6% | [16]; at 1.2 µM 10% | [16]; at 3.7 µM 20% | [16]; at 11.0 µM 39% | [16]; at 33.0 µM 67%

Clc1ccc(SC(/C=C/NNC2=NC(c3ccccc3)C(c3ccccc3)=NN2)c2ccccc2)cc1 (stereo unspecified)
inactive: [1]; at 1.2 µM 0% | [1]; at 3.7 µM 6% | [1]; at 11.0 µM 11% | [1]; at 33.0 µM 19% | [2]; at 1.2 µM 0% | [2]; at 3.7 µM -1% | [2]; at 11.0 µM -2% | [2]; at 33.0 µM -1% | [2]; at 100.0 µM 51% | [3]; at 1.2 µM 2% | [3]; at 3.7 µM 12% | [3]; at 11.0 µM 7% | [3]; at 33.0 µM 6% | [3]; at 100.0 µM 0% | [4]; at 1.2 µM -5% | [4]; at 3.7 µM 8% | [4]; at 11.0 µM -11% | [4]; at 33.0 µM 8% | [5]; at 1.2 µM 4% | [5]; at 3.7 µM 14% | [5]; [17] 48% | [5]; at 11.0 µM 14% | [5]; at 33.0 µM 47% | [5]; [18] 48% | [6]; at 1.2 µM -1% | [6]; at 3.7 µM 2% | [6]; [17] 0% | [6]; at 11.0 µM 2% | [6]; at 33.0 µM 8% | [6]; [18] 0% | [6]; at 50.0 µM 18.6% | [7]; at 1.2 µM 1% | [7]; at 3.7 µM 6% | [7]; at 11.0 µM 2% | [7]; at 33.0 µM 50% | [8]; [17] 31% | [8]; [18] 31% | [8]; at 50.0 µM 49.8% | [9]; at 1.2 µM -9% | [9]; at 3.7 µM 0% | [9]; at 11.0 µM -4% | [9]; at 33.0 µM 1% | [10]; [17] 7% | [10]; [18] 7% | [11]; at 1.2 µM -1% | [11]; at 3.7 µM -1% | [11]; [17] 5% | [11]; at 11.0 µM 0% | [11]; at 33.0 µM 37% | [11]; [18] 5% | [11]; at 50.0 µM 60.9% | [12]; at 1.2 µM 0% | [12]; at 3.7 µM 2% | [12]; at 11.0 µM 2% | [12]; at 33.0 µM 29% | [13]; at 1.2 µM -3% | [13]; at 3.7 µM 5% | [13]; at 11.0 µM -4% | [13]; at 33.0 µM 31% | [14]; at 1.2 µM 1% | [14]; at 3.7 µM 3% | [14]; at 11.0 µM 4% | [14]; at 33.0 µM 33% | [15]; [17] 0% | [15]; [18] 0% | [15]; at 50.0 µM 58.4% | [16]; at 1.2 µM 2% | [16]; at 3.7 µM 9% | [16]; at 11.0 µM 23% | [16]; at 33.0 µM 41%
active: [1]; at 100.0 µM 83% | [4]; at 100.0 µM 85% | [5]; at 50.0 µM 71.3% | [5]; at 100.0 µM 82% | [6]; at 100.0 µM 85% | [7]; at 100.0 µM 91% | [9]; at 100.0 µM 80% | [10]; at 50.0 µM 70% | [11]; at 100.0 µM 84% | [12]; at 100.0 µM 86% | [13]; at 100.0 µM 84% | [14]; at 100.0 µM 87% | [16]; at 100.0 µM 80%
